Data taken from PubChem BioAssay (EPA / NIEHS).
Values joined by “and” are separate entries in the source; they are usually repeats but may differ in a detail not shown here. Equal values may be shown once. Some structures have more than one record in an assay (separate samples or runs), and their calls can disagree. Active and inactive are the calls of the source. The calls were made as follows: active = hit-call score of the fitted dose curve at least 0.9, where 1 is the maximum; inactive = score below 0.9.

Experiment: APR_HepG2_p53Act_24hr: Apredica 24-hour HepG2 Assay for p53 Activation (AID 2282913)
Conditions: high-content imaging, actives raise or lower the signal
Protocol: APR_HepG2_24hr is a cell-based, multiplexed-readout assay that uses HepG2, a human liver cell line, with measurements taken at 24 hours after chemical dosing in a 384-well plate.APR_HepG2_p53Act_24hr is one of 10 assay component(s) measured or calculated from the APR_HepG2_24hr assay. It is designed to make measurements of dna content, a form of viability reporter, as detected with fluorescence intensity signals by HCS Fluorescent Imaging technology.Data from the assay component APR_HepG2_p53Act_24hr was analyzed into 1 assay endpoint. This assay endpoint, APR_HepG2_p53Act_24hr, was analyzed with bidirectional fitting relative to DMSO as the negative control and baseline of activity. Using a type of viability reporter, measures of protein for gain or loss-of-signal activity can be used to understand the signaling at the pathway-level as they relate to the gene TP53. Furthermore, this assay endpoint can be referred to as a primary readout, because this assay has produced multiple assay endpoints where this one serves a signaling function. To generalize the intended target to other relatable targets, this assay endpoint is annotated to the dna binding intended target family, where the subfamily is tumor suppressor.
Cells were treated with dimethyl sulfoxide (DMSO) as a solvent control at a final concentration of 0.5% v/v or with compounds in DMSO with a resulting final DMSO concentration of 0.5% v/v. Compound treatment was done at concentrations of 0.39, 0.78, 1.56, 3.12, 6.24, 12.5, 25, 50, 100, and 200 uM in duplicate on each plate. Cells were treated with compounds for 1, 24, or 72 hr. Carbonyl […] m-chloro-phenylhydrazone (CCCP) and taxol were used as positive controls for mitochondrial function and cytoskeletal stability, respectively; DMSO served as the negative control for this experiment. Cells were fixed by the direct addition of 50 uL formaldehyde in Hank's Balanced Salt Solution (HBSS) to a final concentration of 3.7%. After incubation in the fixation medium for 30 min at room temperature (293-298 K), cells were rinsed twice with HBSS and treated with cell permeabilization buffer (16 uL of 0.5% Triton X-100) for 10 min at room temperature (293-298 K) before labeling. For mitochondrial membrane potential and mitochondrial measurements, pre-fixed cells were incubated with 50 uL of MitoTracker Red CMXRos (Invitrogen) at a concentration of 250 nM for 30 min before fixation. In the remaining cases, post-fixed cells were labeled by incubation with a multiplexed mixture of primary antibodies in HBSS for 60 min at room temperature (293-298 K) to detect immunoreactivity of c-Jun (1:500), phospho-histone H3 (1:100), phospho-histone H2A.x (1:200), p53 (1:400), alpha-tubulin (1:200) and Hoechst 33342 (2 ug/mL). Cells were labeled for multiplexed imaging on two separate plates: a) Hoechst 33342, MitoTracker Red, phospho-histone H3, and alpha-tubulin, and b) Hoechst 33342, phospho-histone H2A.x, and c-Jun. A final rinse with HBSS (50 uL) was performed before analysis. The primary and secondary antibodies for the proteins were phospho-histone H3 (rabbit anti-phospho-histone H3 and FITC-donkey anti-rabbit IgG), phospho-histone H2A.x (mouse anti-phospho-histone H2A.x and FITC-donkey anti-mouse IgG), c-Jun (rabbit anti-phospho-c-Jun and Cy3-donkey anti-rabbit IgG), p53 (sheep anti-p53 and Cy5-donkey anti-sheep IgG), alpha-tubulin (mouse anti-alpha-tubulin and Cy5-donkey anti-mouse IgG). These antibodies are available as the CellCiphr HepG2 assay kit (Millipore).Digital images of each well were captured using a Cellomics ArrayScan VTI (Thermo Scientific Cellomics) (0.8 NA objective, 0.63x optical coupler, and XF-93 filter set) at 20x magnification. The images were acquired using the autofocus feature of the ArrayScan instrument, which entails the following steps. First, the camera focuses on channel 1 (Hoechst 33342), where nuclei are identified. Second, a Z offset of 1 um is used for capturing mitochondria (MitoTracker Red). […]

Row | SMILES | outcome | AC50
1 | OCCOc1ccccc1 | inactive | –
2 | Oc1ccc(Cl)cc1Cc1ccccc1 | inactive | 80.5 µM (active) and 50.5 µM (active)
3 | O=S1OCC2C(CO1)C1(Cl)C(Cl)=C(Cl)C2(Cl)C1(Cl)Cl (stereo not given) | inactive | –
4 | CCOCN(C(=O)CCl)c1c(C)cccc1CC | – | 31.9 µM (active)
5 | Oc1cc(Cl)ccc1Oc1ccc(Cl)cc1Cl | inactive | 28.4 µM (active)
6 | N#Cc1c(Cl)c(Cl)c(Cl)c(C#N)c1Cl | inactive | –
7 | COP(=S)(OC)Oc1ccc(SC)c(C)c1 | inactive | –
8 | CC(C)(C)C(O)/C(=C\c1ccc(Cl)cc1Cl)n1cncn1 (stereo not given) | inactive | –
9 | CNC(=O)Oc1ccccc1OC(C)C | inactive | –
10 | COC(=O)c1ccccc1S(=O)(=O)NC(=O)Nc1nc(C)nc(OC)n1 | inactive | –
11 | O=C(O)CCCOc1ccc(Cl)cc1Cl | inactive | –
12 | CCOc1nc(NC)nc(NC(=O)NS(=O)(=O)c2ccccc2C(=O)OC)n1 | inactive | –
13 | CNC(=O)Oc1cccc(N=CN(C)C)c1 | inactive | –
14 | CC(C)N(C(=O)COc1nnc(C(F)(F)F)s1)c1ccc(F)cc1 | inactive | –
15 | O=[N+]([O-])c1c(Cl)c(Cl)c(Cl)c(Cl)c1Cl | inactive | –
16 | O=S(=O)(O)C(F)(F)C(F)(F)C(F)(F)C(F)(F)C(F)(F)C(F)(F)C(F)(F)C(F)(F)F | inactive | 111 µM (active) [middle of 4 runs]
17 | O=C1c2ccccc2C(=O)N1SC(Cl)(Cl)Cl | inactive | –
18 | CCC(C)(NC(=O)c1cc(Cl)c(C)c(Cl)c1)C(=O)CCl (stereo not given) | inactive | –
19 | COc1cc(OC)nc(NC(=O)NS(=O)(=O)c2cc(NC=O)ccc2C(=O)N(C)C)n1 | inactive | –

Row | SMILES | outcome | AC50
20 | CC(C)(C)C(O)C(Oc1ccc(Cl)cc1)n1cncn1 (stereo not given) | inactive | –
21 | CC(C)OC(=O)Nc1cccc(Cl)c1 | inactive | –
22 | CCC(C)(C)C(=O)OC1=C(c2ccc(Cl)cc2Cl)C(=O)OC12CCCCC2 | inactive | –
23 | C[C@H]1[C@H](c2ccc(Cl)cc2)SC(=O)N1C(=O)NC1CCCCC1 | inactive | –
24 | Cc1cc(C)nc(NC(=O)NS(=O)(=O)c2ccccc2C(=O)OC2COC2)n1 | inactive | –
25 | CC1(C)C(C=C(Cl)Cl)C1C(=O)OC(C#N)c1ccc(F)c(Oc2ccccc2)c1 (stereo not given) | inactive | –
26 | [2H]C1([2H])[n+]2ccccc2-c2cccc[n+]2C1([2H])[2H] | inactive | –
27 | COC(=O)c1ccccc1S(=O)(=O)NC(=O)N(C)c1nc(C)nc(OC)n1 | inactive | –
28 | CCCN(CCOc1c(Cl)cc(Cl)cc1Cl)C(=O)n1ccnc1 | inactive | –
29 | O=C(Nc1ccccc1)Nc1cnns1 | inactive | –
30 | CCc1ccc(C(=O)NN(C(=O)c2cc(C)cc(C)c2)C(C)(C)C)cc1 | inactive | –
31 | CC1(c2ccc(Oc3ccccc3)cc2)OC(=O)N(Nc2ccccc2)C1=O (stereo not given) | inactive | –
32 | CCS(=O)(=O)c1cccnc1S(=O)(=O)NC(=O)Nc1nc(OC)cc(OC)n1 | inactive | –
33 | CCN(CC)C(=O)SCc1ccc(Cl)cc1 | inactive | –
34 | COP(=S)(OC)Oc1ccc([N+](=O)[O-])cc1 | inactive | –
35 | ClC1C(Cl)C(Cl)C(Cl)C(Cl)C1Cl (stereo not given) | inactive | –
36 | COC(=O)c1ccccc1CS(=O)(=O)NC(=O)Nc1nc(OC)cc(OC)n1 | inactive | –
37 | O=C(O)C(F)(F)C(F)(F)C(F)(F)C(F)(F)C(F)(F)C(F)(F)C(F)(F)F | inactive | –
